According to PubChem BioAssay (Tox21):
Several values for one entry are separate records, joined by “and”; a condition that tells them apart may be missing. Equal values may be shown once. Records with an inconclusive call do not appear. A call without a number means that no potency is given here. Values without a mark were called inactive. Activity calls are given as the source filed them. The call rests on the fitted dose curve; in most records, active means well fitted activation curve with a large enough effect in the repeat runs; inconclusive means weak or mixed curves; inactive means flat fitted curve, though single readings scatter.

assay: A CellTox Green Cytotoxicity Assay to monitor cytotoxicity in HepG2 cells - 32 hour (AID 1224883); conditions: CellTox Green fluorescence; series mostly up to 76.8 µM; further: nearly all actives have a fitted effect of over 50% in size
Text: National Center for Advancing Translational Sciences [NCATS]
NIH Chemical Genomics Center [NCGC]
U.S. Environmental Protection Agency [EPA]
National Institutes of Environmental Health Sciences [NIEHS]
National Toxicology Program [NTP]
Cell-based models are critical for drug discovery. Determining the natural cytotoxic effects resulting from test compounds is an essential research activity. A CellTox Green Cytotoxicity Assay to monitor cytotoxicity in real time of continues cell culture during 40 hours of the compound treatment was used to screen Tox21 10K library compounds in HepG2 cells. CellTox Green Cytotoxicity Assay is a nonlytic, homogeneous, biofluorescent method to measure cytotoxicity in cell culture after experimental manipulation. The assay system uses a proprietary asymmetric cyanine dye that is excluded from viable cells but preferentially stains the dead cell's DNA. […] Viable cells produce no appreciable increases in fluorescence. Therefore, the fluorescence signal produced by the binding interaction with dead cell DNA is proportional to cytotoxicity.
The mixture of HepG2 cell suspension and reagents were dispensed at 600cells/6 ul/well in 1536-well tissue culture treated black solid bottom plates using a Multidrop dispenser. After the assay plates were incubated at a 37 C/5% CO2 incubator for 5 hours, 23 nL of compounds dissolved in DMSO, positive and negative controls was transferred to the assay plate by a pintool work station. The plates were incubated at 37 C for 40 hours. The fluorescence intensity were measured at 0h, 8h, 16h, 24h, 32h and 40h time points using ViewLux plate reader during compound treatment.
Potency means the concentration at half of the fitted maximal effect.

Question: With CN1CCC(Nc2ncc3ncnc(Nc4ccc(F)c(Cl)c4)c3n2)CC1 as the molecule, how does the Potency read?
Answer: The Potency was 26.8 µM (active).

Question: Which Potency does the source give for CC(C)(C)c1ccc(C(=O)O)cc1 here?
Answer: The Potency was “inactive”.

Question: With Nc1nc2ccccc2n1Cc1ccc(F)cc1 as the molecule, how does the Potency read?
Answer: Its Potency is 23.9 µM (active).

Question: For Nc1cc(C(F)(F)F)ccc1S, which Potency is on record?
Answer: The Potency was “inactive”.

Question: Which cytotoxicity increase does the source give for CC(NN)c1ccccc1 (stereo not given) here?
Answer: The cytotoxicity increase was -12.7% [at 15.8 µM].

Question: Which Potency does the source give for CCCCN1C(=O)[C@@H]([C@H](O)C2CCCCC2)NC(=O)C12CCN(Cc1ccc(Oc3ccc(C(=O)O)cc3)cc1)CC2 here?
Answer: Its Potency is “inactive”.

Question: With O=C(O)c1cc(O)c2c(c1)C(=O)c1cccc(O)c1C2=O as the molecule, how does the Potency read?
Answer: The Potency was “inactive”.

Question: With Cc1cccc2c1cc1ccc3cccc4ccc2c1c34 as the molecule, how does the Potency read?
Answer: The Potency was “inactive”.

Question: For CCCN(CCC)C(=O)C(CCC(=O)OCCCN1CCN(CCOC(=O)Cc2c(C)n(C(=O)c3ccc(Cl)cc3)c3ccc(OC)cc23)CC1)NC(=O)c1ccccc1 (stereo not given), which Potency is on record?
Answer: The Potency was 23.9 µM (active).

Question: Which Potency does the source give for O=CC=C(c1ccccc1)c1ccccc1 here?
Answer: Its Potency is “inactive”.

Question: For Cn1cc(C(=O)[C@@H]2CCc3nc[nH]c3C2)c2ccccc21, which Potency is on record?
Answer: Its Potency is “inactive”.

Question: With O=c1[nH]cnc2nc[nH]c12 as the molecule, how does the Potency read?
Answer: Its Potency is “inactive”.

Question: With CC(C)=CCOc1ccc(/C=C/C(=O)c2ccc(OCC=C(C)C)cc2OCC(=O)O)cc1 as the molecule, how does the Potency read?
Answer: The Potency was “inactive”.

Question: With COCCCC/C(=N\OCCN)c1ccc(C(F)(F)F)cc1 as the molecule, how does the Potency read?
Answer: The Potency was 26.8 µM (active).

Question: For CCN(Cc1cccnc1)C(=O)c1cccc(Cl)c1[C@]1(C)C(=O)N(Cc2ccc(OC)cc2OC)c2ccc(Cl)cc21, which Potency is on record?
Answer: Its Potency is “inactive”.

Question: For Cc1cc(O)c(C(C)(C)C)cc1C(C)(C)C, which Potency is on record?
Answer: Its Potency is 24.5 µM (active).

Question: For Cc1nc(-c2ccc3c(c2)CCN(CCC2CCC(NC(=O)/C=C/c4ccc(F)cc4)CC2)CC3)no1 (stereo not given), which Potency is on record?
Answer: Its Potency is “inactive”.

Question: For CC(=O)SC[C@@H](Cc1ccccc1)C(=O)NCC(=O)OCc1ccccc1, which Potency is on record?
Answer: Its Potency is “inactive”.

Question: Which Potency does the source give for Oc1cccc2cc3cccc(O)c3c(O)c12 here?
Answer: Its Potency is “inactive”.

Question: With C/C=C1/C(=O)C[C@H]2[C@@H]3CCC4=CC(=O)CC[C@]4(C)[C@H]3CC[C@]12C as the molecule, how does the Potency read?
Answer: The Potency was 48.8 µM (active).

Question: For O=C(OC[C@H]1O[C@@H](OC(=O)c2cc(O)c(O)c(OC(=O)c3cc(O)c(O)c(O)c3)c2)[C@H](OC(=O)c2cc(O)c(O)c(OC(=O)c3cc(O)c(O)c(O)c3)c2)[C@@H](OC(=O)c2cc(O)c(O)c(OC(=O)c3cc(O)c(O)c(O)c3)c2)[C@@H]1OC(=O)c1cc(O)c(O)c(OC(=O)c2cc(O)c(O)c(O)c2)c1)c1cc(O)c(O)c(OC(=O)c2cc(O)c(O)c(O)c2)c1, which cytotoxicity increase is on record?
Answer: Its cytotoxicity increase is -61.4% [at 15.8 µM].

Question: Which Potency does the source give for Nc1c2ccccc2nc2ccccc12 here?
Answer: Its Potency is 12.1 µM (active) and 10.7 µM (active).

Question: Which Potency does the source give for CCCCCCCCCOC(=O)c1ccc(O)cc1 here?
Answer: The Potency was 48.3 µM (active).

Question: For Cc1cccc(S(=O)(=O)O)c1C, which Potency is on record?
Answer: Its Potency is “inactive”.

Question: With CC(=O)OCC(C)OC(C)=O (stereo not given) as the molecule, how does the Potency read?
Answer: The Potency was “inactive”.

Question: With CC(C)(C)C(=O)OCOC(=O)C1N2C(=O)CC2S(=O)(=O)C1(C)C (stereo not given) as the molecule, how does the Potency read?
Answer: The Potency was “inactive”.

Question: For Oc1ccc2cc(SSc3ccc4cc(O)ccc4c3)ccc2c1, which Potency is on record?
Answer: The Potency was “inactive”.

Question: With Cc1cc(O)c(Cl)c(C)c1Cl as the molecule, how does the Potency read?
Answer: The Potency was 54.9 µM (active).

Question: For CCCCCCCCS(=O)C(C)Cc1ccc2c(c1)OCO2 (stereo not given), which Potency is on record?
Answer: Its Potency is “inactive”.

Question: Which Potency does the source give for C[n+]1ccn(Cc2ccccc2)c1 here?
Answer: The Potency was “inactive”.

Question: For O=C1C=CC(=O)N1c1ccc(Cc2ccc(N3C(=O)C=CC3=O)cc2)cc1, which Potency is on record?
Answer: The Potency was 9.77 µM (active).

Question: Which Potency does the source give for CCc1cc(SCc2sc(-c3ccc(C(F)(F)F)cc3)nc2CN2CCN(c3ccc(OC)cc3)CC2)ccc1OCC(=O)O here?
Answer: The Potency was “inactive”.

Question: Which Potency does the source give for Cc1cc(C2CCCCC2)n(O)c(=O)c1 here?
Answer: The Potency was “inactive”.

Question: For CCCCCCCCCCCC[N+](C)(C)CCCCCCCCCCCC, which Potency is on record?
Answer: The Potency was 7.76 µM (active).

Question: With Cc1cccc(CN2CCN(C(c3ccccc3)c3ccc(Cl)cc3)CC2)c1 (stereo not given) as the molecule, how does the Potency read?
Answer: Its Potency is “inactive”.

Question: Which Potency does the source give for CO[Si](CCCNc1ccccc1)(OC)OC here?
Answer: Its Potency is “inactive”.

Question: Which Potency does the source give for [Cl][Bi]([Cl])([c]1ccccc1)([c]1ccccc1)[c]1ccccc1 here?
Answer: Its Potency is 6.13 µM (active).

Question: With O=C(NOCC1CC1)c1ccc(F)c(F)c1Nc1ccc(I)cc1Cl as the molecule, how does the Potency read?
Answer: Its Potency is 0.0849 µM (active).

Question: For CCCCCCCCCCCCCCCCCC[N+](C)(C)C, which Potency is on record?
Answer: Its Potency is 49.1 µM (active).

Question: With CN(C)C(=O)C1(N2CCCCC2)CCN(CC[C@@]2(c3ccc(Cl)c(Cl)c3)CN(C(=O)c3ccccc3)CCO2)CC1 as the molecule, how does the Potency read?
Answer: Its Potency is 18.2 µM (active).
